# According to ChEMBL document CHEMBL3988442, “University of Dundee, Small-Polar-MMV Screening Library” (2021):
# Several values for one entry are separate records, joined by “and”; a condition that tells them apart may be missing. Equal values may be shown once. Screen size: about 34,000 compounds; about 290 (0.85%) showed an effect of 50% or more. This excerpt belongs to a sample that is enriched for strong results.
# Test system: Plasmodium falciparum
# Assay: Plasmodium falciparum sporozoite viability assay
# Assay type: functional, organism-based
# Design: scale not given: in the data most compounds retested in dose-response had high values
Compound,Percent Effect,Percent Effect (10 mM as filed; unlikely as a test dose)
CN(Cc1noc(C2CC2)n1)C1CCN(CC(=O)N2CCOCC2)C1 (stereo not given),4.316%,–
Cc1n[nH]c(C)c1-c1cnc(CC2CCN(C)C2)cn1 (stereo not given),-7.497%,–
COC(=O)[C@@H]1CN(C(=O)c2cscn2)C[C@H]1c1ccc(OC)cc1,5.827%,–
CCCC(C)C(=O)NCc1cn2cc(Br)ccc2n1 (stereo not given),-3.946%,–
O=C(Nc1cc(CCC2CCN(CCO)CC2)ccn1)c1ccccn1,–,45.19% and 58.77% and 35.89%
Cc1nc(C)n(CC2CCCN(Cc3ccccc3C#N)C2)n1 (stereo not given),4.939%,–
COc1ccc(COCC(=O)N2CCN(CC(C)(C)O)CC2)cc1,–,7.514% and -16.19% and -8.725%
CCC(CC)c1nnc(NC(=O)N2CCC(C(N)=O)CC2)s1,–,-8.76% and -13.24%
OCC1CCCCN1c1ccc(-c2nc(-c3ccccc3F)no2)cn1 (stereo not given),–,104% and 108.6% and 106.3%
CCN(CC1CCOC1)C(=O)c1ccccc1S(=O)(=O)CC (stereo not given),6.872%,–
COc1cc(F)c(NCc2nc3ccccc3n2C)cc1OC,–,61.41% and 85.71% and 92.05%
c1cnc(-c2nc(CN3CCCN(Cc4cccs4)CC3)cs2)nc1,–,-6.924% and 13.02% and 13.14%
O=C(CN1CCC(c2cc(=O)n3c(n2)CCCCC3)CC1)N1CCCC1,-0.7803%,–
Cn1cc(CN2CC[C@H](O)[C@@H]2Cc2ccncc2)cn1,14.17%,–
c1ccc(-c2ccc(CN3CCOC(Cn4cncn4)C3)cc2)cc1 (stereo not given),-3.122%,–
CCn1ccc(C(=O)N(C)Cc2cnn(-c3cccc(OC)c3)c2)n1,–,-38.3% and -41.56%
CC(=O)N1CCC(c2cc(C(F)(F)F)nc3nccn23)CC1,1.841%,–
CCCc1ncc(CNC2(c3ccc(Cl)cc3)CCC2)cn1,9.707%,–
CCn1c(C2CCN(C(=O)c3cc(CC(C)C)on3)CC2)nn(C)c1=O,–,-0.7877% and 5.537%
COc1cccc(Nc2nc(C3CCCNC3)c3sc(C)c(C)n23)c1.Cl (stereo not given),–,4.856% and 5.657% and 12.75%
O=C(Nc1ccccc1)N1CCc2nc(C(=O)N3CCCC3)sc2CC1,–,42.14% and 56.3% and 42.63%
COc1ccc(-c2ccnc(C3CCNCC3)c2)cc1.Cl,12.14%,–
Cc1cc(CN(C)C(=O)c2ccc(OC(C)C)nc2)no1,6.375%,–

Compound,Percent Effect,Percent Effect (10 mM as filed; unlikely as a test dose)
O=C(C1CCOC1)N1C[C@H]2CN(Cc3cccc(F)c3)C(=O)[C@H]2C1 (stereo not given in full),12.32%,–
CN1CCN(C(=O)[C@H]2C[C@H]3[C@H](CCN3Cc3nccs3)O2)CC1,0.9025%,–
Cc1cccc2sc(NC(=O)CN3CCC(C)CC3)nc12,–,5.902% and -3.165%
C[C@H]1C(=O)NC[C@H]2CN(Cc3cccc(F)c3)C[C@H]21.O=C(O)C(F)(F)F,-1.083%,–
COCC(=O)N1CCCC(C)(c2nncn2C)C1 (stereo not given),4.813%,–
COCCN(C)c1ccc(NCc2cscn2)nc1,–,95.11% and 93.26%
Cc1cccc(NC(=O)c2[nH]nc(C(C)C)c2Br)n1,–,102.6% and 98.53% and 104.2%
Cl.O=S1(=O)CCC(NCCn2cncc2-c2ccc3c(c2)CCCO3)C1 (stereo not given),-8.887%,–
Cc1nc(CN2CCOC(Cn3cncn3)C2)nc2ccccc12 (stereo not given),–,1.85% and -1.802% and -10.11%
CSc1ccc(-c2nc(CN3CCC(NC(C)=O)C3)c(C)o2)cc1 (stereo not given),–,76.12% and 85.32% and 90.74%
CCCOC(=O)N1CCn2nc(-c3nc4ccccc4n3C)cc2C1,–,47.05% and 19.27%
CCN1CC2(CCOCC2)c2cc(NS(=O)(=O)CC)ccc21.O=C(O)C(F)(F)F,11.65%,–
COCCC(=O)N[C@H]1CN(c2nc(C)c3c(n2)CCCC3)C[C@@H]1C1CC1,–,37.56% and 25.17%
CSc1nnc(CNC(=O)Nc2ccccc2F)n1C,-0.259%,–
CC(=O)Nc1ncc(S(=O)(=O)Nc2ccc3c(c2)OCCO3)s1,–,98.04% and 98.83%
CN(C)C(=O)CS(=O)(=O)Cc1cc(Cl)c2c(c1)OCCO2,4.247%,–
Cc1csc(NC(=O)[C@@H]2C[C@H]3[C@H](CCN3c3ncccn3)O2)n1.O=C(O)C(F)(F)F,2.312%,–
Cc1cc(C)n(C(=O)Cn2nc(C)c(I)c2C)n1,-1.053%,–
CCc1ncnc2c1CCN(CCOC)CC2.O=C(O)C(F)(F)F,8.757%,–
CC(C)n1cnc(-c2nc(C(=O)NC3CC3)c3ccccn23)c1,6.582%,–
CC/N=c1\nc(NCC)nc2n1C(O)(Nc1cc(C)ccc1C)CS2 (stereo not given),–,-7.651% and -13.62%
c1cc(-c2cncnc2)cc(-c2ccn(CC3CCNC3)n2)c1 (stereo not given),–,-11.99% and -9.692% and -21.27%
Cc1nn(C)c(N2CCOCC2)c1CNCc1ccc(N(C)C)nc1,–,6.683% and 14.39% and 13.71%

Compound,Percent Effect,Percent Effect (10 mM as filed; unlikely as a test dose)
CS(=O)(=O)CCCNC(=O)Nc1sc2ccccc2c1Cl,–,-22.09% and -10.77% and -17.84%
CS(=O)(=O)NC1CCN(C(=O)NCCc2ccccn2)CC1,-4.021%,–
COc1ccc(CC(=O)N2CCCC2Cn2cc(C)cn2)cc1OC (stereo not given),–,8.878% and 3.897% and 0.6031%
CC(=O)N1CC[C@H]2OCC[C@@]2(C(=O)NCCc2ccccn2)C1.O=C(O)C(F)(F)F,-10.77%,–
CNC(=O)C1CCN(Cc2nc(-c3ccc(SC)cc3)oc2C)C1 (stereo not given),–,-17.68% and 5.16% and 2.023%
Cc1nc2ccccc2nc1CN1CCc2c(nc(C3CC3)n2C)C1,–,-9.933% and -2.839%
Cc1cnn(CC2CCCN2Cc2nc(N)c3ccccc3n2)c1 (stereo not given),–,22.63% and 18.94% and 34.15%
CCn1ncc2c1CCCC2NCc1csc(COC)n1 (stereo not given),–,-19.65% and -19.45%
O=C(NC1=NCCCN1c1ccc(Cl)cc1)c1cccc(Cl)c1,–,-9.725% and -15.1% and -5.453%
CCC(=O)N1CC[C@H](O)[C@@H]1Cc1ccccc1,-1.986%,–
CCOc1ccc(CCCC(=O)N2CCC(C(=O)NC)C2)cc1C (stereo not given),-7.967%,–
c1ccc(-c2noc(CN3CCc4c(ncn4C4CC4)C3)n2)nc1,–,42.55% and 46.63%
c1cc2c(cc1CN(Cc1nc(C3CC3)no1)C1CCCC1)OCO2,–,12.71% and 9.481% and -1.226%
Cc1ccc(CN2C[C@@H]3COC[C@H](C(=O)N4CCCCO4)[C@@H]3C2)o1.O=C(O)C(F)(F)F,–,-11.42% and -12.39% and -13.97%
COCCN(C)C(=O)Nc1cc2c(cc1SC)OCCO2,–,-20.76% and -19.13%
Cc1nn2c(N3CCC(O)CC3)cc(-c3ccccc3)nc2c1C,-9.448%,–
O=C(NCCc1cc(N2CCOCC2)nc(NC2CC2)n1)C1CCCO1 (stereo not given),11.42%,–
Cc1cc(Cc2cccc(C(F)(F)F)c2)cc(C2CCCNC2)n1 (stereo not given),4.537%,–
O=C1NCC2=C1C(c1ccc(O)cc1)Nc1ccccc1N2 (stereo not given),-23.23%,–
CC(=O)N1CCC1c1nc(-c2ccc(C)s2)no1 (stereo not given),-4.556%,–
CC(C)(C)n1ncc2c1CCCC2NCc1ccsc1 (stereo not given),–,82.25% and 82.56%
Cc1ccnc(NC(=O)CSCc2cccnc2)c1,–,65.53% and 89.16%
COc1ccc2cc(C3CN(C(=O)C4CCOCC4)CCO3)ccc2c1 (stereo not given),–,90.24% and 38% and 72.69%

Compound,Percent Effect,Percent Effect (10 mM as filed; unlikely as a test dose)
Cn1ccnc1CN1CCN(CC(=O)NCc2cccs2)CC1,11.24%,–
Cc1nc(NCc2cccc(F)c2)cc(C2CCNCC2)n1.Cl,0.8951%,–
Cc1cc(NC(=O)CN(C)C2CCCN(c3cccnn3)C2)on1 (stereo not given),6.872%,–
CN1C(=O)CCCC12CCCN(C(=O)c1ccoc1)C2 (stereo not given),8.123%,–
COc1cccc(-n2cc(CN(C)C(=O)c3cnc(O)cn3)cn2)c1,–,70.55% and 77.42%
CNc1nc(N2C[C@H](NC(=O)CCOC)[C@@H](C3CC3)C2)nc2c1CCC2,–,-17.73% and -19.53%
Cc1ccnc(NC(=O)c2ccc(C)o2)c1,–,-40.27% and -55.88%
CC(C)(O)CN1CCN(C(=O)COCc2ccccc2Cl)CC1,–,71.26% and 47.5% and 53.2%
CC(=O)N1CCC(CCc2ccnc(NC(=O)c3ccccn3)c2)CC1,–,74.38% and 72.77% and 65.08%
Cc1nc(-c2nc(C(=O)N(C)C)c3ccccn23)cn1C(C)C,–,38.79% and 23.46% and 42.96%
COC(=O)c1sc(NCc2ccc(N3CCC(O)CC3)c(F)c2)nc1Cl,–,-24.87% and -16.11% and -1.959%
Cc1cnn(CC2CCCCN2Cc2nc(N)c3ccccc3n2)c1 (stereo not given),–,41.2% and 50.14% and 52.23%
O=C(CCc1ccc2c(c1)OCO2)N1CCCC(n2cccn2)C1 (stereo not given),–,-3.407% and -9.243% and -9.365%
CCCOc1cccc(OCc2ccon2)c1,-14.79%,–
CC(=O)Nc1ncc(S(=O)(=O)Nc2cccc(F)c2)s1,–,-17.58% and -16.77%
Cl.Cn1ccnc1CNC(=O)c1cnc(C2CCNCC2)cn1,2.787%,–
COc1ccc(-c2ccc(C3CNCCO3)nc2)cc1.Cl (stereo not given),–,82.18% and 93.08% and 86.88%
Cc1ccc(-c2ccc(C3CNCCO3)nc2)cc1.Cl (stereo not given),–,90.92% and 91.35% and 89.87%
COc1cccc(O[C@H]2CCN(c3nc(C)cc(C)n3)CC[C@@H]2O)c1,11.61%,–
Cc1nc(-c2nc(C(=O)N3CCOCC3)c3ccccn23)cn1C(C)C,–,54.88% and 55.7%
Cc1cccc(-c2noc(CN3CC(n4cc(C)cn4)C3)n2)c1,-1.145%,–
